# Source: PubChem BioAssay
# In the library only some 8.1% were active in any assay of this set; here they are far more common.
# KB-3-1 tox: kills parental KB-3-1 adenocarcinoma cells; hit rate 1.4% among 400,000; KB-3-1 viability, CellTiter-Glo ATP luminescence, 72 h; Potency, µM (top dose mostly 46.1 µM), hits mostly cytotoxic; further: on the % scale 0 is the no-effect control and ±100 the full control effect; nearly all actives have a fitted effect of over 60% in size
#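 Cytotoxicity in the drug-sensitive parental line KB-3-1 was scored as loss of CellTiter-Glo luminescence following 72 h incubation with compound. Values come from curve fitting of normalized concentration-response data.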
# ELG1 repair inh: ELG1-dependent DNA repair inhibition. HEK293T ELG1-luciferase reporter, luminescence, 16 h; DNA damage induced by 5-fluorouridine. Potency, µM (highest dose often 46.1 µM), for the others: at the top dose activity change, negative = inhibition, usual class: inhibitors. hit rate 2.3% among 330,000; further: on the % scale 0 is the no-effect control and ±100 the full control effect; nearly all actives have a fitted effect of over 55% in size
#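 5-Fluorouridine DNA damage + compound/DMSO, 2,000 cells/well, 16 h, 37 °C/5% CO2. ONE-Glo, 30 min RT, luminescence. Readout = decrease in reporter signal.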
# MCF10A rereplic: inducers of DNA re-replication in MCF 10A breast cells; MCF 10A DNA re-replication, Hoechst nuclear intensity, 48 h; Potency, µM (titrated, usually from 46.1 µM), for inactives: at the highest dose activity, positive = re-replication, usual class: activators; hit rate 2.9% among 350,000; AID 624296; further: % of control where 0% means no effect; nearly all actives have a fitted effect of over 50% in size
# SW480 rerep: inducers of DNA re-replication in SW480 colon cancer cells; SW480 DNA re-replication, Hoechst DNA content imaging, 48 h; Potency, µM (doses to about 46.1 µM), inactives show top-dose re-replication activation, hits mostly activators; hit rate 1.8% among 340,000; further: % of control where 0% means no effect; nearly all actives have a fitted effect of over 55% in size
#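 250 cells/well; 23 nL cpd via pin tool; 48 hr, 37 C, 5% CO2; Hoechst 40 min; imager read of total nuclear intensity, ex 405/em 500-530 nm.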
# KB-V1 cytotox: KB-V1 MDR subline cytotoxicity | hit rate 3.4% among 400,000 | AID 1347076 | Potency, µM (doses to about 46.1 µM), actives largely listed as cytotoxic | KB-V1 MDR cells viability, CellTiter-Glo, 72 h; further: on the % scale 0 is the no-effect control and ±100 the full control effect; nearly all actives have a fitted effect of over 60% in size
#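 KB-V1 MDR subline cells in DMEM (phenol-red free, 10% FBS) exposed to compounds in qHTS concentration series for 72 h at 37 degrees C. Viability read by CellTiter-Glo luminescence; concentration-effect curves fitted after normalization and correction.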
# ELG1 FLuc counter: luciferase inhibition in cell-free luciferin readout for ELG1 hits; AID 624247; cell-free firefly luciferase luminescence counter-screen, ViewLux; hit rate 3% among 350; Potency, µM (series often up to 46.1 µM), without a hit: top-dose activity change, negative = inhibition, most hits filed as inhibitors; shares compounds with ELG1 repair inh; further: on the % scale 0 is the no-effect control and ±100 the full control effect
# ELG1 Luc conf: inhibits ELG1-dependent DNA repair in HEK293T cells, confirmed. shares compounds with ELG1 repair inh. HEK293T ELG1-luciferase levels, luminescence; cells co-treated with 5-fluorouridine. Potency, µM (titrated, usually from 46.1 µM), inactives show at the top dose activity change, negative = inhibition, actives largely listed as inhibitors. hit rate 68% among 670; further: on the % scale 0 is the no-effect control and ±100 the full control effect; nearly all actives have a fitted effect of over 55% in size
# Target sequence (Q96QE3 whole entry, looked up): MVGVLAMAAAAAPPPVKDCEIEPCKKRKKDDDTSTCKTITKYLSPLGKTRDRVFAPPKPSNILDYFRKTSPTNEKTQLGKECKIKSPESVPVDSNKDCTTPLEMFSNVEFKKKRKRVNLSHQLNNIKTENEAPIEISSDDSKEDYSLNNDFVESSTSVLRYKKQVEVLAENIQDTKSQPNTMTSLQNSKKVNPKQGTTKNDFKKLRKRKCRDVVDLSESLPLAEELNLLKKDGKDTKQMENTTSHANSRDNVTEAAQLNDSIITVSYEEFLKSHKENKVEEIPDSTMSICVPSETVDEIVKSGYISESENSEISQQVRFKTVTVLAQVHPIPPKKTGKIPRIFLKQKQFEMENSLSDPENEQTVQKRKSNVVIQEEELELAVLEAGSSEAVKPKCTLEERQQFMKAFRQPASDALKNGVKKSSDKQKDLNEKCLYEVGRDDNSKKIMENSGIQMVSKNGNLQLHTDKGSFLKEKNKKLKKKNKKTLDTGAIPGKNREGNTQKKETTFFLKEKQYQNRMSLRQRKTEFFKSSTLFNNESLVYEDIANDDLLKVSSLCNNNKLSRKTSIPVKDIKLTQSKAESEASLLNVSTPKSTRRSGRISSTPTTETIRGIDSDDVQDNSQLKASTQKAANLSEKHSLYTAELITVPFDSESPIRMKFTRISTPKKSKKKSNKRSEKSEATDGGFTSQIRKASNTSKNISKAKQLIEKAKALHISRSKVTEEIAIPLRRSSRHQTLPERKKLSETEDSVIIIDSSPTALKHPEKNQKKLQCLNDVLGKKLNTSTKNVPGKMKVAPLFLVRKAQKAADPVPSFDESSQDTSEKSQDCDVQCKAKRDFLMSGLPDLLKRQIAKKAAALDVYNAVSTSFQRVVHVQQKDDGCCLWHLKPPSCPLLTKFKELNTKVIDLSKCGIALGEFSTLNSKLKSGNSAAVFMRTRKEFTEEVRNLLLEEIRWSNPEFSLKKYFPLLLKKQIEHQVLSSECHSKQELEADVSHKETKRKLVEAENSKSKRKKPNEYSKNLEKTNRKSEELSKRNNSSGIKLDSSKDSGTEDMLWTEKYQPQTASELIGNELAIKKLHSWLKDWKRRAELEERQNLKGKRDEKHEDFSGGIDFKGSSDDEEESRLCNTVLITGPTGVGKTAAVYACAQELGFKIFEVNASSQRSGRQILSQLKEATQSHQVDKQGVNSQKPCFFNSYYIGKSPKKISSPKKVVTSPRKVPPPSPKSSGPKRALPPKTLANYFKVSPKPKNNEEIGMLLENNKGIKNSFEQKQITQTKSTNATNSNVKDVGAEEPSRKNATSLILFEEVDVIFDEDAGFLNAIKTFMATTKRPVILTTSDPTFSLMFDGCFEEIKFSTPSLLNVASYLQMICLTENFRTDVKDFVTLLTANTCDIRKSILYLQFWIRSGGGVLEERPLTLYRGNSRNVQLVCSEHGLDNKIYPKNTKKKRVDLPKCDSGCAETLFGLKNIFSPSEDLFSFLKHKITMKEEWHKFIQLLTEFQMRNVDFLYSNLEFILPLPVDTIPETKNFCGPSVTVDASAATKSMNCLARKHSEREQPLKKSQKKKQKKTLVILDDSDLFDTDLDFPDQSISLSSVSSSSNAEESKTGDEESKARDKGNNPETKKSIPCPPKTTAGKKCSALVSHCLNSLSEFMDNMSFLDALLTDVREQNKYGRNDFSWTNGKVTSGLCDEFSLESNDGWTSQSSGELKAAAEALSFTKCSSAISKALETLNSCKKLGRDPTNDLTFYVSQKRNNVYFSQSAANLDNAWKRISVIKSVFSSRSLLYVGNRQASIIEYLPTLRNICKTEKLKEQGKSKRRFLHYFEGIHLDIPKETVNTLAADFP
# ELG1-Luc MMS: confirmation of human ELG1 repair inhibitors, MMS stimulated. Potency, µM (top dose mostly 46.1 µM), for inactives: at the highest dose activity change, negative = inhibition, usual class: inhibitors. AID 624249. HEK293T luciferase-tagged ELG1 level, MMS stimulated. shares compounds with ELG1 repair inh. hit rate 53% among 670; further: on the % scale 0 is the no-effect control and ±100 the full control effect; nearly all actives have a fitted effect of over 60% in size
# ELG1 5-FU: confirmation of ELG1 repair inhibitors: viability with 5FU. shares compounds with ELG1 repair inh. cell viability with 5-FU, ELG1-dependent repair. Potency, µM (series often up to 46.1 µM), for inactives: at the highest dose activity change, negative = viability loss, hits mostly cytotoxic. 670 tested, under 10 active. AID 624250;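 further: ELG1-luc HEK293T cells cotreated with 5-fluorouridine at 10 µM final; viability measured 16 h after compound addition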
# ELG1 MMS viab: confirmation of ELG1 repair inhibitors: viability with MMS | shares compounds with ELG1 repair inh | Cell viability with MMS, ELG1-dependent DNA repair | Potency, µM (top dose mostly 46.1 µM), inactives show at the highest dose activity change, negative = viability loss, actives largely listed as cytotoxic | hit rate 33% among 670 | AID 624251;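 further: ELG1-luc HEK293T cells co-treated with 10 µM MMS; viability read 16 h after compound addition; on the % scale 0 is the no-effect control and ±100 the full control effect; nearly all actives have a fitted effect of over 60% in size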
# ELG1 unstim viab: affects unstimulated cell viability, ELG1 hit counter-screen; shares compounds with ELG1 repair inh; cell viability counter-screen, unstimulated, luminescence; Potency, µM (highest dose often 45.9 µM), inactives show at the top dose activity change, negative = loss of viability, actives largely listed as cytotoxic; hit rate 8% among 900; AID 624252;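 further: compound exposure lasted 16 hours before reading; on the % scale 0 is the no-effect control and ±100 the full control effect; nearly all actives have a fitted effect of over 55% in size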
# FLuc enzyme: counter-screen for ELG1 repair inhibitors: firefly luciferase inhibition. purified firefly luciferase, luminescence counter-screen. Potency, µM (series often up to 57.5 µM), inactives show top-dose activity, negative = inhibition, most hits filed as inhibitors. hit rate 10% among 350. shares compounds with ELG1 repair inh; further: on the % scale 0 is the no-effect control and ±100 the full control effect
# Active calls of the source: *; i = inactive; ? = inconclusive; nt = no result shown; [ ] = remark or other dose. The call rests on the fitted dose curve; in most records, active means well fitted curve in the direction sought with a large enough effect; inconclusive means small, poorly fitted or top-dose-only effect, or another doubt; inactive means no such curve, though single readings can be large; an effect the other way counts as inactive or inconclusive. Potency means the concentration at half of the fitted maximal effect.
SMILES,KB-3-1 tox,ELG1 repair inh,MCF10A rereplic,SW480 rerep,KB-V1 cytotox,ELG1 Luc conf,ELG1-Luc MMS,ELG1 5-FU,ELG1 MMS viab,ELG1 unstim viab,others
CCCNc1nc2c(c(=O)n(C)c(=O)n2C)n1Cc1cccc(C)c1,?,1.3µM*,4.9%,11.2%,9.2µM*,?,6.28µM*,3.5%,7.91µM*,-18.3%,
COc1cc(NC(c2ccccc2)c2ccccc2)cc(OC)c1OC,i,-2.6%,-1.8%,-1.7%,i,nt,nt,nt,nt,nt,
Cc1cc(C(=O)COC(=O)CN(C)S(=O)(=O)c2ccc(Cl)cc2)c(C)n1Cc1cccs1,i,?,8.0%,1.0%,i,nt,nt,nt,nt,nt,
O=C(/C=C/c1ccc(S(=O)(=O)N2CCOCC2)cc1)N1CCN(c2ccc(F)cc2)CC1,i,2.31µM*,-0.6%,-11.9%,i,-27.9%,7.06µM*,-4.7%,?,?,ELG1 FLuc counter=-0.2%;FLuc enzyme=-15.2%
Clc1nssc1=Nc1ccccc1,i,?,-4.3%,-4.5%,i,nt,nt,nt,nt,nt,
COc1ccc(C(=O)OCC(=O)c2ccc(C3CCCCC3)cc2)cc1,i,11.4%,-6.7%,0.5%[9.22 µM],i,nt,nt,nt,nt,nt,
COc1ccc(CNC(=O)c2cccc(S(=O)(=O)N3CCN(c4ccc(F)cc4)CC3)c2)cc1,i,3.26µM*,7.8%,10.4%,i,14.1µM*,15.8µM*,7.4%,12.5µM*,?,
O=C(N[C@H]1/C=C\[C@@H](O)CCCC1)OCc1ccccc1,i,?,-1.7%,-60.1%,i,nt,nt,nt,nt,5.2%,
Cc1nn(-c2ccccc2)c(N2CCCC2)c1/C=N/NC(=O)c1cc(-c2ccccc2)nc2ccccc12,i,3.66µM*,?,13.0%,i,7.91µM*,?,-5.6%,-7.6%,?,
CC(=O)NC(CC(=O)Nc1ccc(S(=O)(=O)Nc2nccs2)cc1)c1ccccc1 (configuration not stated),i,0.517µM*,-2.4%,-3.0%,i,?,-5.8%,4.9%,10.6%,5.3%,ELG1 FLuc counter=6.4%;FLuc enzyme=1.6%
C[C@H]1CN([C@@H](C)CO)C(=O)c2cccc(NC(=O)Nc3ccc(C(F)(F)F)cc3)c2O[C@@H]1CN(C)Cc1ccc(Cl)c(Cl)c1,?,4.61µM*,?,-8.7%,?,14.1µM*,14.1µM*,?,25µM*,12.5µM*,
CC(C)(C)NC(=S)N1CCC(C(=O)c2ccc(F)cc2)CC1,i,-9.8%,1.6%,-6.2%,i,nt,nt,nt,nt,nt,
CN(CCCC(=O)Nc1ccncc1)S(=O)(=O)c1ccc(Cl)cc1,i,2.31µM*,16.0%,-24.9%,i,-17.2%,7.92µM*,-6.7%,7.92µM*,?,ELG1 FLuc counter=17.8%;FLuc enzyme=-6.0%
COCCCn1c2nc3ccccc3nc2c2c(=O)n(-c3ccccc3OC)cnc21,i,?,-1.0%,-6.1%,i,nt,nt,nt,nt,nt,
COc1ccc(N2C(=O)/C(=C\c3ccco3)N=C2SCC(=O)NC(C)C)cc1Cl,i,?,3.4%,-2.4%,i,nt,nt,nt,nt,nt,
COc1ccc2cc3c(N)nn(C(=O)c4ccccc4Cl)c3nc2c1,?,0.651µM*,23.5%,4.11µM*,?,0.792µM*,3.97µM*,7.4%,-1.1%,?,ELG1 FLuc counter=?;FLuc enzyme=-8.5%
Cc1cc(NC(=O)c2ccc([N+](=O)[O-])cc2)n(CCC#N)n1,i,-17.1%,-0.4%,4.5%,i,nt,nt,nt,nt,nt,
Cc1nn(C)c(C)c1/C=C/C(=O)c1ccc(Cl)cc1Cl,?,4.11µM*,-41.4%,1.4%,?,5.2%,1.58µM*,-4.9%,2.23µM*,?,
CC(/C=N/n1c(-c2ccncc2)n[nH]c1=S)=C\c1ccco1,i,2.59µM*,2.2%,15.4%,i,12.5µM*,6.28µM*,-2.4%,-22.6%,-2.4%,
Cc1cccc(NCC(=O)N/N=C/c2cccc(Br)c2)c1,i,-7.8%,25.6%,-2.0%,?,nt,nt,nt,nt,nt,
CCOc1ccc(-n2cc(C(=O)Nc3cccc(OC)c3)c3cc(OC)c(OC)cc3c2=O)cc1,?,?,6.5%,2.5%,i,11.2µM*,25µM*,?,-0.7%,-20.5%,ELG1 FLuc counter=-8.3%;FLuc enzyme=-6.3%
Cc1ccc2nc(-c3ccc(C)c(NC(=O)COc4ccc(Br)cc4)c3)oc2c1,?,nt,nt,nt,i,nt,nt,nt,nt,-1.4%,ELG1 FLuc counter=68.1%;FLuc enzyme=?
CCOc1ccc(C(=O)Nc2ccccc2N2CCN(C(=O)c3ccccc3)CC2)cc1[N+](=O)[O-],nt,4.61µM*,-0.4%,-3.7%,nt,6.28µM*,?,5.8%,-0.7%,-15.4%,
Cc1oc(-c2ccc(C(=O)Nc3ccc(F)cc3F)cc2)nc1COc1ccccc1,i,nt,nt,nt,i,nt,nt,nt,nt,nt,
COc1cccc(-c2cc(NCc3cccs3)ncn2)c1,nt,nt,nt,nt,nt,nt,nt,nt,nt,-3.0%,ELG1 FLuc counter=66.7%;FLuc enzyme=3.66µM*
O=C(c1cnc2cc(-c3ccccc3)nn2c1)c1cc([N+](=O)[O-])ccc1O,?,nt,nt,nt,i,nt,nt,nt,nt,nt,
Cc1cc(=O)oc2cc(OCC(=O)N3CCN(C(=O)C4COc5ccccc5O4)CC3)ccc12 (configuration not stated),i,1.16µM*,10.8%,6.4%,i,2.23µM*,?,?,?,-7.6%,
O=C(CC[C@H]1O[C@@H](n2cnc3c(NC(=O)c4ccccc4)ncnc32)[C@H](O)[C@@H]1O)NCCc1cc2ccccc2[nH]1,i,nt,nt,nt,i,nt,nt,nt,nt,nt,
CC(=O)Nc1cccc(-c2ccnc3c2CC(C(=O)NCc2ccc(N(C)C)cc2)O3)c1 (configuration not stated),?,nt,nt,nt,i,nt,nt,nt,nt,nt,
